# Source: PubChem BioAssay AID504850 (National Center for Advancing Translational Sciences (NCATS), 2011)
# Screen size: about 2,300 compounds; about 1,200 (52%) were called active. Inconclusive results (about 34%) are left out. So high a share suggests a set chosen from earlier hits. The list shows a part of the results. Values without a mark were called inactive. The call rests on the fitted dose curve; in most records, active means well fitted inhibition curve with a large enough effect; inconclusive means small, poorly fitted or top-dose-only effect, or effect the other way; inactive means no such curve, though single readings can be large or run the other way.
# Test: Confirmation screen for delayed death inhibitors of the malarial parasite plastid, 48 hour incubation; further: nearly all actives have a fitted effect of over 65% in size
# Conditions: P. falciparum-infected erythrocytes, luciferase growth; series mostly up to 28.7 µM; activity change, negative = inhibition: at the top concentration
# Method in brief: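 Erythrocytes infected with luciferase-expressing P. falciparum (2% hematocrit, 0.1% parasitemia) incubated with compounds 48 hours at 37 C, 5% CO2, in RPMI/Albumax. Growth inhibition scored as reduced luminescence after detection reagent.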
# On the % scale 0 is the no-effect control and ±100 the full control effect; potency means the concentration at half of the fitted maximal effect.
SMILES,Potency,"activity change, negative = inhibition"
Cc1noc(C)c1C(=O)Nc1nc(-c2ccc(F)cc2)cs1,–,12.2%
CC(C)C[C@@H](CN=[N+]=[N-])N1CCN(C)CCC1=O,–,-2.87%
CCC(CC)COC(=O)C1=C(C)NC(=O)NC1c1ccccc1Br (stereo not drawn),12.6 µM (active),–
Cc1cccc(NC(=O)CSc2nc3ccccc3nc2N2CCCC2)c1,14.1 µM (active),–
COC(=O)c1ccc(CSc2ccccc2C)o1,–,-5.45%
O=C(CSc1nc(-c2ccccc2)cs1)Nc1cccc([N+](=O)[O-])c1,–,-33.8%
Fc1ccc(C2CC(c3ccco3)=NN2c2ccccc2)cc1 (stereo not drawn),–,-23.2%
CCc1noc(C)c1C(=O)NC1CC(C)(C)Cc2c1cnn2-c1ccccc1 (stereo not drawn),15.8 µM (active),–
CCO[C@H]1OC(C(=O)N2CCN(Cc3ccc4c(c3)OCO4)CC2)=C[C@@H](c2ccc(C(F)(F)F)cc2)[C@@H]1CCCO,3.55 µM (active),–
COc1ccccc1C(=O)Nc1ccc2nc3n(c(=O)c2c1)CCCC3,11.2 µM (active),–
COc1ccc(-c2cc(C(=O)Nc3cc(C)n(Cc4ccc(Cl)cc4)n3)no2)cc1OC,0.355 µM (active),–
C=CCNC(=O)CSc1nc2sc3c(c2c(=O)n1CCCOC)CCC3,12.6 µM (active),–
OC1C2(Cc3ccccc3)CN3CCN(C2)CC1(Cc1ccccc1)C3 (stereo not drawn),2 µM (active),–
COc1ccc(C)cc1-n1c(SCC(=O)Nc2cc(C)on2)nc2sc(C)c(C)c2c1=O,2.51 µM (active),–
Cc1ccc(Cc2cnc(N3C(=N)SC(C)C3=O)s2)cc1 (stereo not drawn),–,-30%
Cc1ccc(-n2nc3c(=O)n(CCCC(=O)NCc4ccco4)nc(C)c3c2C)cc1,6.31 µM (active),–
CC1(C)CCSC(/C=C/c2ccccc2)=N1,7.94 µM (active),–
O=C(Nc1ccccc1SCC1CSc2nc3ccccc3c(=O)n21)c1ccccc1Cl (stereo not drawn),11.2 µM (active),–
Cc1ccc(-c2cc(C(=O)N/N=C/C=C/c3ccco3)c3ccccc3n2)cc1C,10 µM (active),–
COc1ccc(NC(=O)c2ccc(CN3CCN(c4ccccc4)CC3)cc2)cc1OC,10 µM (active),–
C[C@@H](CN1C2=NC[C@H](Cc3ccc(O)cc3)N2C[C@H]1Cc1ccc(O)cc1)NC(=O)CCC1CCCCC1,8.91 µM (active),–
CC[C@@H]1CC=C[C@H]2[C@H]1C(=O)N(Cc1ccccc1)[C@H]2c1ccoc1,7.08 µM (active),–

SMILES,Potency,"activity change, negative = inhibition"
Cc1noc(/C=C/c2nn(C)cc2Cl)c1[N+](=O)[O-],12.6 µM (active),–
C[C@@H]1[C@H](O)C[C@@]23COC(=O)C2=CCCC3[C@@]1(C)CCC1COC(=O)C1 (stereo partly drawn),–,-24.3%
O=C(CN1C2=NCCCN2c2ccccc21)c1ccc2c(c1)OCO2,11.2 µM (active),–
O=C(CC(c1ccccc1)c1cc(Br)ccc1O)NCCN1CCOCC1 (stereo not drawn),12.6 µM (active),–
Cc1ccc(-c2cc(C(=O)N/N=C/c3ccoc3)c3ccccc3n2)cc1,12.6 µM (active),–
COc1ccc2c(c1OC)C(=O)N1N=C(c3ccccc3)CC21 (stereo not drawn),5.01 µM (active),–
CCOC(=O)Nc1ccc2c(CNC(C)c3ccccc3OC)cc(=O)oc2c1 (stereo not drawn),14.1 µM (active),–
CN(c1ccccc1)S(=O)(=O)c1ccc(NC(=O)c2nc(S(C)(=O)=O)ncc2Cl)cc1,–,-6.44%
O=C(C[C@@H]1C/C=C\CC[C@@H](Cc2ccc(F)cc2)C(=O)OC[C@@H]2CCCN2C1=O)NCCO,12.6 µM (active),–
CC(C)(C)c1nc(SCC(=O)Nc2ccc(N3CCOCC3)cc2)c2ccccc2n1,11.2 µM (active),–
CC(C)(C)c1cc(NC(=O)CCl)n(-c2ccccc2)n1,12.6 µM (active),–
COC(=O)c1cc(=O)n(Cc2cccs2)c(=Nc2ccccc2)s1,–,-6.3%
CCN(CC)S(=O)(=O)c1cc(NC(=O)C(C)OC(=O)c2[nH]c(C)c(C(C)=O)c2C)ccc1C (stereo not drawn),4.47 µM (active),–
O=C(CCN1C(=O)/C(=C/c2ccccc2)SC1=S)NCCc1ccc(O)cc1,–,-6.1%
Cc1cc(Sc2nnc(/N=C/N(C)C)s2)c2ccccc2n1,10 µM (active),–
CCN(CC)CCNC(=O)c1ccc(NC(=O)c2ccccc2-c2ccc(C(F)(F)F)cc2)cc1,12.6 µM (active),–
C=C1C(=O)O[C@@H]2C[C@@H](C)[C@@H]3C=CC(=O)[C@@]3(C)[C@@H](OC(C)=O)[C@H]12,1.58 µM (active),–
CCC(C)[C@H](NC(=O)[C@H](Cc1ccccc1)n1c(=O)[nH]c2ccccc2c1=O)C(=O)NCC1CCC(C(=O)O)CC1 (stereo partly drawn),12.6 µM (active),–
O=S1(=O)C=C(Sc2nnc(-c3ccccc3)o2)c2ccccc21,12.6 µM (active),–
CC(C)(C)c1ccc(C(O)CCCN2CCC(C(O)(c3ccccc3)c3ccccc3)CC2)cc1 (stereo not drawn),12.6 µM (active),–
Cc1c(OC(C)C(=O)N2C[C@H]3C[C@@H](C2)c2cccc(=O)n2C3)ccc2c3c(c(=O)oc12)CCC3 (stereo partly drawn),12.6 µM (active),–
COc1ccc(S(=O)(=O)N2CCc3ccccc32)cc1C(=O)Nc1cccnc1,12.6 µM (active),–

SMILES,Potency,"activity change, negative = inhibition"
c1ccc(SCc2cn(C[C@H]3CC[C@@H]([C@@H]4CC[C@H](Cn5cc(CSc6ccccc6)nn5)O4)O3)nn2)cc1,14.1 µM (active),–
O=C(NNc1nc(-c2ccccc2)cs1)c1ccco1,2.24 µM (active),–
O=C(Nc1ccc(N2CCN(C(=O)c3ccccc3)CC2)cc1)c1ccc([N+](=O)[O-])o1,5.01 µM (active),–
COC(=O)[C@@]12CCCN1[C@H](c1ccc(-c3cccc(Cl)c3)c(OC)c1)[C@H]1C(=O)N(C)C(=O)[C@H]12,2.82 µM (active),–
CC1(C)COC(/C=C/c2cccc([N+](=O)[O-])c2)=N1,14.1 µM (active),–
C/C(=C\C(=O)OCCCCCCCCC(=O)O)C[C@@H]1OC[C@H](C[C@@H]2O[C@H]2[C@@H](C)[C@H](C)O)[C@@H](O)[C@H]1O,1.12 µM (active),–
COc1ccc(S(=O)(=O)N/N=C(/C)c2ccco2)cc1,–,-6.45%
CCOc1ccc(/C=C2\SC(=S)N(C(C(=O)O)c3ccccc3)C2=O)cc1OC (stereo not drawn),–,0.811%
O=S(=O)(Nc1cccc2ncccc12)c1cccs1,4.47 µM (active),–
CCOC(=O)c1c(S(=O)(=O)NCC(=O)Nc2cccc(C)c2C)c(C)n(C)c1C,–,-28.7%
CCCNC(=O)c1nnsc1S(=O)(=O)c1ccc(Cl)cc1,–,-15.3%
O=C(/C=C/Sc1ncn[nH]1)c1ccc(Cl)cc1,12.6 µM (active),–
COc1ccc(Nc2nnc(-c3ccccc3)c3ccccc23)cc1C(=O)N1CCCCC1,7.94 µM (active),–
O=S(=O)(c1ccc(Cl)c(NC(=S)N/N=C/c2ccc(O)cc2)c1)N1CCOCC1,11.2 µM (active),–
COc1ccc(Cl)cc1NC(=O)C(=O)NCc1ccncc1,–,-9.93%
CN(C)c1ccc2nc3ccc(=[N+](C)C)cc-3sc2c1,0.0794 µM (active),–
CCc1ccc(NC2=CC(=O)C(=O)c3ccccc32)cc1,0.501 µM (active),–
Cc1nc([N+](=O)[O-])c(Sc2nc3ccccc3n2C)n1Cc1ccccc1,15.8 µM (active),–
CC(NC(=O)CCl)c1ccccc1Br (stereo not drawn),2.24 µM (active),–
O=C(NCc1ccc2c(c1)OCO2)c1nc(S(=O)(=O)Cc2ccccc2F)ncc1Cl,–,-11.3%
CC(C)NC(=O)NC(=O)COC(=O)c1ccccc1Oc1ccccc1,–,-39.6%
COc1ccc(NC(=O)c2c(-c3c(Cl)cccc3Cl)noc2C)c(OC)c1,3.16 µM (active),–

SMILES,Potency,"activity change, negative = inhibition"
COC(=O)c1cn(C)c2ccc(S(=O)(=O)N3CCCC3)cc2c1=O,–,-9.9%
Cc1ccc(NC(=O)c2cc(C(C)(C)C)nn2Cc2ccccc2)cc1,11.2 µM (active),–
COc1cc(CNC(=O)CCn2nc(C)c3c(C)n(-c4ccccc4)nc3c2=O)cc(OC)c1OC,12.6 µM (active),–
COc1ccc(C(=O)/C(=C\c2ccco2)N2C=CC=CC2=C(C#N)C#N)cc1,15.8 µM (active),–
COC(=O)c1cc(NC(=O)CN2CCc3cc4c(cc3C2)OCCCO4)cc(C(=O)OC)c1,12.6 µM (active),–
Cc1cccc(NC(=O)C(C)Sc2nc3ccccc3c(=O)n2CCCN2CCOCC2)c1 (stereo not drawn),12.6 µM (active),–
CCOc1ccc(CCNC(=O)CCCn2nc(C)c3c(C)n(-c4ccccc4)nc3c2=O)cc1,11.2 µM (active),–
CSc1ccccc1NC(=O)CN1CCN(S(=O)(=O)c2ccccc2[N+](=O)[O-])CC1,14.1 µM (active),–
COc1ccc(CN2CCN(C(=O)c3ccc(CNS(=O)(=O)c4ccc(C)cc4)cc3)CC2)c(OC)c1OC,12.6 µM (active),–
Cc1ccc(C(=O)NCC(=O)NCCCc2ccccc2)s1,–,-8.96%
Cc1ccc(C(=O)NC2CCCCC2)cc1S(=O)(=O)N1CCCC1,11.2 µM (active),–
OC1(c2cccs2)CN(c2ccc(Br)cc2)C2=[N+]1CCCS2 (stereo not drawn),12.6 µM (active),–
O=C(/C=C/c1ccncc1)c1ccc2c(c1)OCCO2,12.6 µM (active),–
O=C(CSc1ccc(-c2cccnc2)nn1)Nc1ccccc1C(F)(F)F,–,-11.1%
CCCc1c(NC(=O)Nc2ccc(F)cc2)cnn1-c1ccc(Cl)cc1,12.6 µM (active),–
CCOC(=O)c1c(CS(=O)(=O)c2ccccc2)n(C)c2cc(Br)c(O)cc12,12.6 µM (active),–
Cc1ccnc(NCc2ccc(Cl)cc2)c1,–,18%
CCOc1ccc2nc(C)cc(Nc3cccc([N+](=O)[O-])c3)c2c1,2 µM (active),–
CO[C@H]1OC2O[C@@]3(C)CC[C@H]4[C@H](C)CC[C@@H]([C@H]1C)[C@@]24OO3 (stereo partly drawn),0.0708 µM (active),–
CCOC(=O)C1=C(C)NC(C)=C(C(=O)OCC)C1c1cc(N)ccc1OC(F)F,5.62 µM (active),–
CCc1noc(C)c1C(=O)N1CCC(CCC(=O)Nc2cccc(C)c2)CC1,11.2 µM (active),–
CC(C)N(C(=O)CSc1nnc(-c2ccc3c(c2)OCO3)n1C)C(C)C,11.2 µM (active),–
